The structures appear in SMILES notation. The whole screen tested about 360,000 compounds, of which about 7,500 (2.1%) were called active. Entries that show only a call come without a potency. Inconclusive results (about 20%) are left out. Only a selection was taken, and actives are over-represented in it overall. Unmarked numbers belong to inactive results. Calls follow the shape of the dose curve; as a rule, active = well fitted inhibition curve with a large enough effect; inconclusive = small, poorly fitted or top-dose-only effect, or effect the other way; inactive = flat fitted curve, though single readings scatter.
Potency is read from the fitted curve at half-maximal effect.

The nature of this assay: Nrf2 qHTS screen for inhibitors. Also: nearly all actives have a fitted effect of over 60% in size. Conditions: A549 ARE-Fluc reporter, luciferase luminescence, 18-24 h; series mostly up to 46 µM. In outline:
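Nrf2 activity is the BugLite luminescence, read 15 min after reagent at room temperature, following CellTiter-Fluor cytotoxicity readout (30 min, 37C). Compound titrations were applied for 18-24 h to 5000 A549 ARE_Fluc cells/well in 5% FBS OPTI-MEM.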
On the technique in general: qHTS replaces the single test concentration by a dilution series.
Regarding `O=[N+]([O-])c1cc(Br)c(O)c(/C=N/Nc2nc3ccccc3s2)c1`, the Potency entry was “inactive”.
On the same count and under the same terms, in the case of `COC(=O)c1c(NC(=O)CCN2CCOCC2)sc2c1CCCC2` it was “inactive”; in that of `N#CCCN(C(=O)COC(=O)c1ccc2c(c1)OCCO2)c1ccccc1`, “inactive”; in that of `COC(=O)c1ccc(CSc2nnc(NC(C)C)s2)cc1`, “inactive”.
Same read-out and setting: the entry for `NC(=O)C1(Nc2ccc([N+](=O)[O-])cc2)CCCC1` is “inactive”.
Still for that read-out and setting: in the case of `CC(C)Cn1c(N)c(C(=O)COC(=O)CN2C(=O)C3CC=CCC3C2=O)c(=O)n(C)c1=O` (stereo not given) it was 4.61 µM (active).
With `Cc1nn(-c2nc(-c3ccccc3)cc(C(F)(F)F)n2)c(C)c1Cl`, the Potency result is “inactive”.
Still for that read-out and setting: in the case of `CC/C(=C\c1ccc(Cl)cc1)c1ccncc1` it was “inactive”.
On to `COc1ccc2[nH]c(C(=O)N3CCN(C)CC3)c(C)c2c1`, for which the Potency result was “inactive”.
As for `CCN(CC)S(=O)(=O)c1ccc(C(=O)N=c2sc3cccc(OC)c3n2C)cc1`, the Potency result is “inactive”.
Consider `COc1ccccc1CNC(=O)C1CCN(S(=O)(=O)c2ccc3c(c2)CC(C)N3C(=O)C2CC2)CC1` (stereo not given), for which the Potency result was “inactive”.
Turning to `CCOC(=O)N1CCN(C(=O)c2ccc(S(=O)(=O)Nc3cccc(C(F)(F)F)c3)cc2)CC1`, the Potency is 18.4 µM (active).
Same read-out and setting: in the case of `O=C(NN=Cc1ccccc1O)NN=Cc1ccccc1O` it was “inactive”; in that of `O=C(CC1Sc2ccccc2NC1=O)NNc1ccc(Cl)c(Cl)c1` (stereo not given), “inactive”.
Still for that read-out and setting: the entry for `COC(=O)c1ccc(N2CCOCC2)c(NC(=O)c2ccc3c(c2)OCCO3)c1` is “inactive”; for `CCOc1cc(N2CCOCC2)c(OCC)cc1NC(=O)COC(=O)[C@H](Cc1c[nH]c2ccccc12)NC(C)=O` it is “inactive”; for `O=[N+]([O-])c1ccc(S(=O)(=O)N2CCN(c3nc(-c4ccccc4)nc4ccccc34)CC2)cc1` it is “inactive”.
As to `O=C(Oc1cccc(C(=S)N2CCOCC2)c1)c1cccc(Cl)c1`, the Potency result was “inactive”.
The same measure, in the same setting: in the case of `CN(C)CCCN(C(=O)c1ccc(S(=O)(=O)N2CCCCCC2)cc1)c1nc2ccc(Br)cc2s1` it was 25.9 µM (active); in that of `Cc1ccc(S(=O)(=O)N(C)CC(=O)NCC(c2ccc(F)cc2)N2CCOCC2)cc1` (stereo not given), “inactive”; in that of `O=C(NCc1cccnc1)C(=O)NCC(c1cccnc1)N1CCN(c2ccccc2)CC1` (stereo not given), “inactive”.
In the case of `Cc1ccccc1-c1ccc(Nc2ccc(C(=O)N3CCOCC3)cc2)nn1`, the Potency result is “inactive”.
Take `COc1cc2c(-c3ccc4c(c3)OCO4)c(-c3ccsc3)oc(=O)c2cc1OC`: the Potency entry was “inactive”.
On to `CCC(=O)N1CCc2cc(Br)cc(S(=O)(=O)CCC(=O)NCCc3ccc(OC)c(OC)c3)c21`, for which the activity change, negative = inhibition is 5.45% [at 9.27 µM].
For the compound `Cc1cc(Cl)ccc1OCC(=O)N(Cc1ccc(N(C)C)cc1)C1CCS(=O)(=O)C1` (stereo not given), the Potency entry was “inactive”.
Same read-out and setting: the entry for `C=CCn1c(=O)c2ccccc2n2c(SCC(=O)N3CCCc4ccccc43)nnc12` is “inactive”.
Regarding `C=CCSc1nc2ccccc2[nH]1`, the Potency entry was “inactive”.
Turning to `Cc1ccc(SCC(=O)Nc2ccc3oc(-c4ccccc4C)nc3c2)cc1`, the Potency result is “inactive”.
The same measure, in the same setting: in the case of `C=CCNC(=O)c1cc2nc(C3CC3)cc(C(F)F)n2n1` it was “inactive”; in that of `O=C(Cc1ccccc1)NC(=S)Nc1ccc(N2CCCCC2)cc1`, “inactive”; in that of `O=C(NCc1ccc(F)cc1)c1ccc(Cn2c(SCc3ccc(F)cc3)nc3cccnc32)cc1`, “inactive”.
Same read-out and setting: in the case of `CCCN(C(=O)Cn1cc(S(=O)(=O)N2CCN(c3ccccc3F)CC2)c2ccccc2c1=O)c1cccc(C)c1` it was “inactive”.
Still for that read-out and setting: the figure for `CC(C)Cc1ccc(S(=O)(=O)N2CCN(C(=O)c3ccco3)CC2)cc1` is 18.4 µM (active).
For `COc1ccccc1NC(=O)c1sc2nc(C)c(C(=O)Nc3ccc(Cl)cc3)c(-c3ccc(Br)cc3)c2c1N`, the activity change, negative = inhibition is 6.36% [at 9.27 µM].
`O=C(Nc1ccc(S(=O)(=O)N2CCCCCC2)cc1)c1c(F)cccc1F`: the Potency result is “inactive”.
Turning to `Cc1ccc(-n2ncc3c2CCCC3NC(=O)c2cnccn2)cc1C` (stereo not given), the Potency was 20.6 µM (active).
As for `C#CCOc1ccc(C2CC(=O)Nc3c2c(C)nn3-c2nc(C)cc(C)n2)cc1` (stereo not given), the Potency result was “inactive”.
Consider `Cc1cccc(C(=O)OCC(=O)Nc2sc3c(c2C#N)CCC3)c1`, for which the Potency result is “inactive”.
Still for that read-out and setting: the figure for `Cc1oc2c(F)c(F)c(F)c(F)c2c1S(=O)(=O)Nc1cccc(C(F)(F)F)c1` is 8.2 µM (active); for `CC(=O)c1cccc(NC(=O)c2cc(C)nn2-c2ccccc2)c1` it is “inactive”; for `O=C1C(F)N([S+](=O)([O-])c2ccc3c(c2)OCCO3)CCN1[S+](=O)([O-])c1c(F)cccc1F` (stereo not given) it is “inactive”.
For `COc1cccc2oc(CCc3ccccc3)cc(=O)c12`, the Potency result is “inactive”.
For `COc1ccc(NS(=O)(=O)c2cc(NC(=O)/C=C/c3cc(OC)c(OC)c(OC)c3)ccc2N2CCCCC2)cc1`, the Potency entry was “inactive”.
Regarding `COc1ccc(NC(=O)C2CCCN(S(=O)(=O)c3cccc4cccnc34)C2)cc1OC` (stereo not given), the Potency entry is “inactive”.
On the same count and under the same terms, the entry for `O=C(Nc1nnc(-c2ccco2)o1)c1ccc(S(=O)(=O)N2CCOCC2)cc1` is “inactive”; for `O=C1OC(Oc2ccc(Br)cc2)(c2ccccc2)c2ccccc21` (stereo not given) it is “inactive”.
Regarding `CC(C)(C)OC(=O)C[C@H]1C/C=C\C[C@@H](CC(=O)N[C@H](CO)Cc2ccccc2)C(=O)NC[C@@H](c2ccccc2)OC1=O`, the Potency entry was “inactive”.
Take `Cc1ccccc1C(=O)NCCN=C1NS(=O)(=O)c2ccccc21`: the Potency entry was “inactive”.
The same measure, in the same setting: in the case of `C[n+]1ccc(/C=C/c2c[nH]c3ccccc23)cc1` it was 0.82 µM (active); in that of `Cc1cccc(-n2nc3c(c2NC(=O)c2ccc(Br)o2)CSC3)c1C`, “inactive”; in that of `COc1ccc(S(=O)(=O)N2CCCCC2)cc1NC(=O)C1CC(=O)N(c2ccc3c(c2)OCCO3)C1` (stereo not given), 23.1 µM (active).
Consider `CCOC(=O)c1cnc(-n2nc(C)cc2C)nc1NNc1cc(C)nc(-c2ccccc2)n1`, for which the Potency was 4.11 µM (active).
Still for that read-out and setting: in the case of `COC(=O)c1ccccc1NC(=O)Cn1c(=O)cc(C)c2c(C)nn(-c3cccc(Cl)c3C)c21` it was “inactive”; in that of `CCn1cc(C(=O)N2CCN(c3cc(C)ccc3C)CC2)c(=O)c2cc(S(=O)(=O)N(C)C3CCCCC3)ccc21`, 23.1 µM (active); in that of `Cc1ccc(C(=O)Oc2coc(CSc3nnc(NC(=O)c4cccs4)s3)cc2=O)cc1C`, 14.6 µM (active).
With `CN(C(=O)c1cccc(NC(=O)Cc2ccc(NC(=O)C3CCCN(C(=O)C4CC4)C3)cc2)c1)C1CC1` (stereo not given), the Potency entry was “inactive”.
The same measure, in the same setting: the entry for `O=C(COc1ccccc1F)NNC(=O)c1cc(Br)ccc1Cl` is “inactive”; for `Cc1ccccc1NC(=O)c1cc(S(=O)(=O)Nc2cccc(C(=O)O)c2)ccc1Cl` it is “inactive”; for `COc1cc(CNCCN(C)C)ccc1OCc1c(F)cccc1Cl` it is “inactive”.
`CC(=O)OCC(COC(C)=O)OC(C)=O`: the Potency result is “inactive”.

For the origin of these results see PubChem BioAssay AID504444 (National Center for Advancing Translational Sciences (NCATS), 2011).
